Data: ChEMBL document CHEMBL1961873, “Compounds: GSK PKIS; Assays: Nanosyn kinase panel” (2012)

Experiments:
[1] = biological target: Calcium/calmodulin-dependent protein kinase type II subunit alpha (Homo sapiens) (UniProt Q9UQM7); details: at 1 µM;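 also: reported value is a mean percent inhibition of CAMK2A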
[2] = biological target: Calcium/calmodulin-dependent protein kinase type II subunit delta (Homo sapiens) (UniProt Q13557); details: at 0.1 µM
[3] = biological target: Calcium/calmodulin-dependent protein kinase type II subunit delta (Homo sapiens) (UniProt Q13557); details: at 1 µM
[4] = biological target: T1, Calcium/calmodulin-dependent protein kinase type IV (Homo sapiens) (UniProt Q16566); details: at 0.1 µM
T1 sequence (whole entry): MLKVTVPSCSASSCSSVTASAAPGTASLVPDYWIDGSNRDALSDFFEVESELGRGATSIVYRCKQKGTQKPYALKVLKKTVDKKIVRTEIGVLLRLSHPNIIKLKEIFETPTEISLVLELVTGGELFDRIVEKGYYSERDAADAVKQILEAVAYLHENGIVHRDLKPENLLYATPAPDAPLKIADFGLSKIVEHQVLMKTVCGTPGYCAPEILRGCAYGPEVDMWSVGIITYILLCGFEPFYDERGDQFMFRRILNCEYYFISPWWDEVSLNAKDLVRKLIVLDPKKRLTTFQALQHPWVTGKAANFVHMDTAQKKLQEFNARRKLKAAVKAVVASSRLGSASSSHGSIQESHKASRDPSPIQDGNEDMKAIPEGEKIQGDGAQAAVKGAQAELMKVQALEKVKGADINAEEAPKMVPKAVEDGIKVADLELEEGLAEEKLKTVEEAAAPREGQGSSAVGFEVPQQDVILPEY

[5] = biological target: T1, Calcium/calmodulin-dependent protein kinase type IV (Homo sapiens); details: at 1 µM
[6] = biological target: T2, Serine/threonine-protein kinase Chk1 (Homo sapiens) (UniProt O14757); details: at 0.1 µM
T2 sequence (whole entry): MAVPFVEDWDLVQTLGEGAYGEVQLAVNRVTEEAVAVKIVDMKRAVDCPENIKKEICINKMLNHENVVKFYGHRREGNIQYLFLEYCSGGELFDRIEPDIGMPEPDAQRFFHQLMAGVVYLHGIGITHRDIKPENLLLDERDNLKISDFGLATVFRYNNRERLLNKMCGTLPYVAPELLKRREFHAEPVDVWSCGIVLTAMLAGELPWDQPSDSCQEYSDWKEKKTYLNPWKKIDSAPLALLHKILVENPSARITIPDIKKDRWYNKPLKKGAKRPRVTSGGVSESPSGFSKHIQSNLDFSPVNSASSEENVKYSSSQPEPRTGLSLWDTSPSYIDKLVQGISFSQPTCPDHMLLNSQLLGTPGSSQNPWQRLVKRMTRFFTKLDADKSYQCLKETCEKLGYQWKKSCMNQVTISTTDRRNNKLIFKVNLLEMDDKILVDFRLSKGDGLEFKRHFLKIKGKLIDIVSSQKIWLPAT

[7] = biological target: T2, Serine/threonine-protein kinase Chk1 (Homo sapiens); details: at 1 µM
[8] = biological target: Serine/threonine-protein kinase Chk2 (Homo sapiens) (UniProt O96017); details: at 0.1 µM
[9] = biological target: Serine/threonine-protein kinase Chk2 (Homo sapiens) (UniProt O96017); details: at 1 µM
[10] = biological target: Death-associated protein kinase 1 (Homo sapiens) (UniProt P53355); details: at 0.1 µM
[11] = biological target: Death-associated protein kinase 1 (Homo sapiens) (UniProt P53355); details: at 1 µM
[12] = biological target: T3, Serine/threonine-protein kinase DCLK2 (Homo sapiens) (UniProt Q8N568); details: at 0.1 µM
T3 sequence (whole entry): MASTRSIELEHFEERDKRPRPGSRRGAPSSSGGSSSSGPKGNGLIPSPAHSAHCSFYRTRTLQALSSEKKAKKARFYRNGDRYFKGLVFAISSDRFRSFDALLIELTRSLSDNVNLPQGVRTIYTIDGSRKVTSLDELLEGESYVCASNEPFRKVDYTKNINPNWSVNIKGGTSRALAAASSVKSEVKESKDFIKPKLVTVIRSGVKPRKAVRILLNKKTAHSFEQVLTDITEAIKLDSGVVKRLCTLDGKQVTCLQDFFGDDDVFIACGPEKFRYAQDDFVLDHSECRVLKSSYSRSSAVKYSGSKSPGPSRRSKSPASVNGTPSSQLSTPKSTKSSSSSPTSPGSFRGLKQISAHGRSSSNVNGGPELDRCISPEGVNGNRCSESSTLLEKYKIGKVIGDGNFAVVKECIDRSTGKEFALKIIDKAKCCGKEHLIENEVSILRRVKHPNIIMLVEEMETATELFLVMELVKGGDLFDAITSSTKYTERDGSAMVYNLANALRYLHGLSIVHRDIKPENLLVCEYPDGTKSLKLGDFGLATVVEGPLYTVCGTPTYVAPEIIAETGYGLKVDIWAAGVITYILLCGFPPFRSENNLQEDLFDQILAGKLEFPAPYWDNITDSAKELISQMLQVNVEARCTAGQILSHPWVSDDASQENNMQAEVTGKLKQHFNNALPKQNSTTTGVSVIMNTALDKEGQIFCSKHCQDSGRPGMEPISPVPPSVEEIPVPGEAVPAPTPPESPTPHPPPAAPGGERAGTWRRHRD

[13] = biological target: T3, Serine/threonine-protein kinase DCLK2 (Homo sapiens); details: at 1 µM
[14] = biological target: MAP kinase-activated protein kinase 2 (Homo sapiens) (UniProt P49137); details: at 0.1 µM
[15] = biological target: MAP kinase-activated protein kinase 2 (Homo sapiens) (UniProt P49137); details: at 1 µM
[16] = biological target: MAP kinase-activated protein kinase 3 (Homo sapiens) (UniProt Q16644); details: at 0.1 µM
[17] = biological target: MAP kinase-activated protein kinase 3 (Homo sapiens) (UniProt Q16644); details: at 1 µM
[18] = biological target: Serine/threonine-protein kinase MARK1 (Homo sapiens) (UniProt Q9P0L2); details: at 0.1 µM
[19] = biological target: Serine/threonine-protein kinase MARK1 (Homo sapiens) (UniProt Q9P0L2); details: at 1 µM
[20] = biological target: MAP/microtubule affinity-regulating kinase 3 (Homo sapiens) (UniProt P27448); details: at 0.1 µM;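 also: mean percent inhibition of MARK3 kinase activity, measured within the GSK PKIS screening panel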
Chain of MAP/microtubule affinity-regulating kinase 3 (Homo sapiens) (P27448 whole entry, looked up): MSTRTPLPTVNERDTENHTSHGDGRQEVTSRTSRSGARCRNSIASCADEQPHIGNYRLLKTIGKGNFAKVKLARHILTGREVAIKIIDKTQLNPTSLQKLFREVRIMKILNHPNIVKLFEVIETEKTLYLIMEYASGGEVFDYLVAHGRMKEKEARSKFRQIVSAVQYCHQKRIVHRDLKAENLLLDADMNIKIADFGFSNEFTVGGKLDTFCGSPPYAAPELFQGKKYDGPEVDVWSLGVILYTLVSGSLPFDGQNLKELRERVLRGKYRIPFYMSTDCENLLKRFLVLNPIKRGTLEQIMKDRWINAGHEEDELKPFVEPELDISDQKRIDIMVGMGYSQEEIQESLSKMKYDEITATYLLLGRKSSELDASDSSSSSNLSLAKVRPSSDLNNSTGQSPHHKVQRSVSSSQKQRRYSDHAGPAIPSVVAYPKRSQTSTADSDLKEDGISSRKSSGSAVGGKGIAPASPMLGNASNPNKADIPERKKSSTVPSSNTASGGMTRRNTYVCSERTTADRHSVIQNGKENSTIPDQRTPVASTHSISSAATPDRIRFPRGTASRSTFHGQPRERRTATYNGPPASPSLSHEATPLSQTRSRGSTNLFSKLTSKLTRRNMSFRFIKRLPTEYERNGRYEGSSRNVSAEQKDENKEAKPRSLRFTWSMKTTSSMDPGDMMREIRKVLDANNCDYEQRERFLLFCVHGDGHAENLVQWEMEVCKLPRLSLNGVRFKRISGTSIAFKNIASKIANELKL

Chain of Serine/threonine-protein kinase MARK1 (Homo sapiens) (Q9P0L2 whole entry, looked up): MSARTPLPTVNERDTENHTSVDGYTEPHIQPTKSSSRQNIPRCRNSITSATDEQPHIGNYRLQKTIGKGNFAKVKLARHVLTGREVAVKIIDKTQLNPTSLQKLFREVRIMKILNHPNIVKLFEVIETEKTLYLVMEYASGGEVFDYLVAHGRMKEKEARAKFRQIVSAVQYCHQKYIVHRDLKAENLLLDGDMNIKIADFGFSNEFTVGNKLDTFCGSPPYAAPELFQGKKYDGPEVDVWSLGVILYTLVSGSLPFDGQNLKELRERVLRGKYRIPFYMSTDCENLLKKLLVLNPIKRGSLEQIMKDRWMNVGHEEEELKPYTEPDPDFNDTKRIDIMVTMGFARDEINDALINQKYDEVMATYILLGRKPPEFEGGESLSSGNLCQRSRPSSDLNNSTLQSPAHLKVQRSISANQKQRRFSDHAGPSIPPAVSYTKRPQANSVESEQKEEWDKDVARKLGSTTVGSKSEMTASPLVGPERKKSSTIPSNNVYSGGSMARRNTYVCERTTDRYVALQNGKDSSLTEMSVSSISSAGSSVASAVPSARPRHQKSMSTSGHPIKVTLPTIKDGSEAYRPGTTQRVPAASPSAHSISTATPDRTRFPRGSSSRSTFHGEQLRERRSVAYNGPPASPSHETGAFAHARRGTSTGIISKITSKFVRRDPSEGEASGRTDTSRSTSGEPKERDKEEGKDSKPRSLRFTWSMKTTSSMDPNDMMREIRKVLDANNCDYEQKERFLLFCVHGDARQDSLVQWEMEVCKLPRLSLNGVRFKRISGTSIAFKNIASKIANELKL
Chain of MAP kinase-activated protein kinase 2 (Homo sapiens) (P49137 whole entry, looked up): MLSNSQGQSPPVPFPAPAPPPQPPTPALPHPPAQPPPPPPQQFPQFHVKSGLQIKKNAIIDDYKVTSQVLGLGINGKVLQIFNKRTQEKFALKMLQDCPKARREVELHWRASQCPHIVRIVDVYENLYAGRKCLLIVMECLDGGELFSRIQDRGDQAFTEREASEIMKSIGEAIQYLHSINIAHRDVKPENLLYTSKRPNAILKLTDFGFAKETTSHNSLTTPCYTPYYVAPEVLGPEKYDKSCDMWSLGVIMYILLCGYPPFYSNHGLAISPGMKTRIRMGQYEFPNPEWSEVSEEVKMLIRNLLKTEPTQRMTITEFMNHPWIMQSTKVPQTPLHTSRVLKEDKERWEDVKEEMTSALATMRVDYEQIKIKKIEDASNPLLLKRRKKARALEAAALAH
Chain of Serine/threonine-protein kinase Chk2 (Homo sapiens) (O96017 whole entry): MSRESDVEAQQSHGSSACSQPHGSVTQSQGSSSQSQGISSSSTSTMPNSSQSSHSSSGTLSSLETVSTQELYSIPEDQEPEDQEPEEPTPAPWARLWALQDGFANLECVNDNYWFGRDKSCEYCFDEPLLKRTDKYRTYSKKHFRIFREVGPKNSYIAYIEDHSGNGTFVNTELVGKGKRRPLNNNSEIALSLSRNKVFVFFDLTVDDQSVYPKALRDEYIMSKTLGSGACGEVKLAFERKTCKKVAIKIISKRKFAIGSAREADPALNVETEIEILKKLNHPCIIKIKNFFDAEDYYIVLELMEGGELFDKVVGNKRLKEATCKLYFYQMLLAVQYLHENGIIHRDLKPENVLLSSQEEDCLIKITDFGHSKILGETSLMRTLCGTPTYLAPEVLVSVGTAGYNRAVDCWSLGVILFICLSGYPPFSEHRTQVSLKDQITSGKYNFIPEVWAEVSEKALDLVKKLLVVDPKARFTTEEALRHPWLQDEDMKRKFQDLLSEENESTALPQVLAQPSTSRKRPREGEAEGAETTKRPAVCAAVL
Chain of Calcium/calmodulin-dependent protein kinase type II subunit delta (Homo sapiens) (Q13557 whole entry): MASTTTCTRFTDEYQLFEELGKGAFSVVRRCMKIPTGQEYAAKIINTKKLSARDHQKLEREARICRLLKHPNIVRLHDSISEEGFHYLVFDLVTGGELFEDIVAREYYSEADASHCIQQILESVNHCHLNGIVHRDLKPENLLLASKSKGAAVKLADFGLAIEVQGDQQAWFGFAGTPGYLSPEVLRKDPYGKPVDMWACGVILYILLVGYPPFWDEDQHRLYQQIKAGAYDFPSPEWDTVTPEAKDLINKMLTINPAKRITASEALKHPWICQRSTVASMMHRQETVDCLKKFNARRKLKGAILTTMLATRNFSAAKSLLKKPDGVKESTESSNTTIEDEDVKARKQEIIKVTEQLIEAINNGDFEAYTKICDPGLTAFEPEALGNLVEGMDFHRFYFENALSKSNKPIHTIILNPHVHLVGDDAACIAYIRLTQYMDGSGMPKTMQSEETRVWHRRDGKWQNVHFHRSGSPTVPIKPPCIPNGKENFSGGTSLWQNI
Chain of MAP kinase-activated protein kinase 3 (Homo sapiens) (Q16644 whole entry, looked up): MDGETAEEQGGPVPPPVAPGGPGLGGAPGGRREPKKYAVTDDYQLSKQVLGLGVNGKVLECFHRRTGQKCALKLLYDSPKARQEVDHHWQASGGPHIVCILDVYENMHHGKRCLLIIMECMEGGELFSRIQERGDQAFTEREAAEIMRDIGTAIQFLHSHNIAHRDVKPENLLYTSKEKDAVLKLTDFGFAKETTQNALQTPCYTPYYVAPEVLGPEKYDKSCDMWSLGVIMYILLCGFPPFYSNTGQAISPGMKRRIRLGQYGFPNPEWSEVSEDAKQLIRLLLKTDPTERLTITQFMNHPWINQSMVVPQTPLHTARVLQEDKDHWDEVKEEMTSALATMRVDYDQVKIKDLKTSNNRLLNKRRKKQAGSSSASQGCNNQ
Chain of Death-associated protein kinase 1 (Homo sapiens) (P53355 whole entry, looked up): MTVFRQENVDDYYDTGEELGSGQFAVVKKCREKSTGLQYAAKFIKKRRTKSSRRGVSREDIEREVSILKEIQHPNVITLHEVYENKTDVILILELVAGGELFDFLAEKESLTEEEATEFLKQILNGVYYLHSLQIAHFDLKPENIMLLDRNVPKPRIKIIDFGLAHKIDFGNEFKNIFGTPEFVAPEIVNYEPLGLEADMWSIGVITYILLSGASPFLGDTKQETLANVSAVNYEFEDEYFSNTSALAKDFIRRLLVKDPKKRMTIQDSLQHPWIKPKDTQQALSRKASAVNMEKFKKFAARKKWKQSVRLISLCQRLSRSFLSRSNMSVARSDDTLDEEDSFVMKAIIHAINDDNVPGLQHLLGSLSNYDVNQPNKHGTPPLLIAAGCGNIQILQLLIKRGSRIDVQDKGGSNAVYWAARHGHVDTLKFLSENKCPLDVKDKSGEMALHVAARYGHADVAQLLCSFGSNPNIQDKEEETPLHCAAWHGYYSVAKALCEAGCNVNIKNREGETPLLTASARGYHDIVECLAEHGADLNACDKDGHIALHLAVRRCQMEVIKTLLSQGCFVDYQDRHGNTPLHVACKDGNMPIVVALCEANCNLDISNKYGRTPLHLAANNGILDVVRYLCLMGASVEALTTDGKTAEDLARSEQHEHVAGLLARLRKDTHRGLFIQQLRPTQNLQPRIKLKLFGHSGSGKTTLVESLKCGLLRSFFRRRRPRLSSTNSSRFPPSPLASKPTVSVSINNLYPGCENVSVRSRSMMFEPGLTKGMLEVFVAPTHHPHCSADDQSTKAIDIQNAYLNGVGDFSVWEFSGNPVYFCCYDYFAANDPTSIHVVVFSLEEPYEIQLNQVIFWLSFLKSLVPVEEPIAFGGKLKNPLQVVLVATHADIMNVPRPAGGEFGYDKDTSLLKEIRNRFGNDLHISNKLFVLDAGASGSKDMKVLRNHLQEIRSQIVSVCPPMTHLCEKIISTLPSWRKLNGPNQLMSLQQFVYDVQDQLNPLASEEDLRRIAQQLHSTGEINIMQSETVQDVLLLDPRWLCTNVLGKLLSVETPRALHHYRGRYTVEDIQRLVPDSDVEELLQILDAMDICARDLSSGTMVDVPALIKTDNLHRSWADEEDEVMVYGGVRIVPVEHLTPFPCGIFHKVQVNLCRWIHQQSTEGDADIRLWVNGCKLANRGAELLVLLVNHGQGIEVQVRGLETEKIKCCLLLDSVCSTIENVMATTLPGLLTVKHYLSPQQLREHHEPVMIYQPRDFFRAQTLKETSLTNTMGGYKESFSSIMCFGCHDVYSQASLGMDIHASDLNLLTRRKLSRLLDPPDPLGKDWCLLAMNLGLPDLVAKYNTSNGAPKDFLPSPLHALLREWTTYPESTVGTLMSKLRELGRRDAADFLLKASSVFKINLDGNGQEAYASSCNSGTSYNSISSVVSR

Row | Compound | inhibition [1] | inhibition [2] | inhibition [3] | inhibition [4] | inhibition [5] | inhibition [6] | inhibition [7] | inhibition [8] | inhibition [9] | inhibition [10] | inhibition [11] | inhibition [12] | inhibition [13] | inhibition [14] | inhibition [15] | inhibition [16] | inhibition [17] | inhibition [18] | inhibition [19] | inhibition [20]
1 | Fc1ccc(-c2ncn(C3CCNCC3)c2-c2ccnc(Oc3ccc4c(c3)OCO4)n2)cc1 | 12.6% | 2.69% | 3.08% | 0.19% | 0.41% | -3.37% | -1.58% | -2.12% | -3.43% | -1.22% | -4.62% | 2.01% | 2.26% | 0% | -0.67% | 29.6% | 31.2% | 2.98% | 5.01% | 3.59%
2 | C[C@@H](Oc1cc(-n2cnc3ccc(OC4CCN(C)CC4)cc32)sc1C(N)=O)c1ccccc1Cl | 14.4% | 10.2% | 44.3% | -2.92% | 2.05% | 0.96% | 7.85% | 3.23% | 5.06% | 3.53% | 1.99% | -3.12% | -1.54% | 1.32% | 2.41% | 3.38% | 3.91% | 3.46% | 8.24% | 4.33%
3 | Cc1nnc(-c2ccc(C)c(-c3ccc(C(=O)NCc4ccc(Cl)cc4)cc3)c2)o1 | 3.22% | 2.75% | 2.68% | 0.34% | 0.46% | 1.36% | 2.22% | 1.43% | 1.86% | 2.85% | 1.9% | -1.39% | -8.11% | 1.41% | 0.78% | 5.02% | 15.7% | 2.82% | 4.92% | 0.14%
4 | NC(=O)Cc1ccccc1Oc1nccc(-c2c(-c3ccc(F)cc3)ncn2C2CCNCC2)n1 | 2.07% | 2.62% | 2.58% | 0.99% | -0.11% | 0.75% | 5.68% | 4.2% | 6.05% | 2.51% | 4.92% | 0.97% | 0.45% | 0.74% | 0.89% | 13.4% | 28.7% | 2.13% | 4.3% | 9.03%
5 | CN(C)CCCNc1nccc(-c2c(-c3ccc(F)cc3)nn3cc(C(F)(F)F)ccc23)n1 | 4.26% | 3.65% | 4.37% | 1.43% | 2.27% | -3.07% | 1.13% | 0.82% | 0.61% | 0.55% | 0.77% | -2.25% | -1.62% | -0.13% | 0.05% | 8.23% | 22.7% | 3.37% | 1.8% | 3.54%
6 | CN(c1ccc(NC(=O)Nc2c(Cl)cccc2Cl)cc1)c1ccnc(Nc2cccc(CS(C)(=O)=O)c2)n1 | 2.73% | 1.22% | -0.38% | -1.59% | -4.21% | 1.99% | 4.63% | 10.1% | 16.8% | 4.55% | 4.43% | 3.64% | 4.12% | 0.46% | 1.08% | 0.42% | 0.31% | 3.52% | 10.8% | 2.64%
7 | CCc1nccc2c1nc(-c1nonc1N)n2CC | 2.34% | 2% | 3.76% | 2.07% | 1.55% | 1.61% | -3.41% | -1.09% | -0.94% | 0.87% | 2.17% | -1.22% | 4.54% | -0.33% | -0.34% | 0.57% | 2.5% | 1.68% | 1.49% | 1%
8 | COc1ccc(C2=C(N3CCc4ccccc43)C(=O)NC2=O)cc1 | 4.72% | 4.35% | 7.01% | 0.45% | 0.33% | 3.53% | 3.47% | 3.04% | 3.92% | 3.58% | 4.07% | 2.43% | 0.92% | 2.76% | 1.74% | 4.85% | 5.21% | 3.48% | 5.45% | 3.65%
9 | CN1CCN(CCCNc2nc3ccc(Oc4ccc(NC(=O)Nc5cc(C(F)(F)F)ccc5F)cc4)cc3[nH]2)CC1 | 7.84% | 3.68% | 6.84% | 1.94% | 4.86% | -0.5% | 0.8% | 1.31% | 0.77% | -0.32% | -0.71% | -6.99% | -0.8% | -0.45% | -0.49% | 3.34% | 18.3% | 0.78% | 0.66% | 5.08%
10 | COc1cc(N2CCN(C(C)C)CC2)ccc1Nc1nc(Nc2ccc(F)cc2C(=O)NC[C@@H](O)CO)c2cc[nH]c2n1 | 4.13% | 3.45% | 7.22% | -2.03% | -0.93% | 2.18% | 6.24% | 17.2% | 52.4% | 9.94% | 46.8% | 2.24% | -4.14% | 1.77% | 2.39% | 4.35% | 4.3% | 3.88% | 7.69% | 1.03%
11 | CCC(=O)Nc1ccc(C)c(-c2ccc(C(=O)NCC3CC3)cc2)c1 | 1.21% | 2.68% | 4.75% | -0.67% | 2.05% | 0.06% | -0.8% | 3.52% | 5.57% | -0.61% | -3.18% | -0.58% | 0.48% | 0.77% | 1.21% | 6.24% | 20.1% | 0.75% | 1.92% | -0.99%
